Measurements from PubChem BioAssay (NCATS).
Results filed as inconclusive are left out. Calls of active or inactive are those of the source. Calls follow the shape of the dose curve; as a rule, active = well fitted curve in the direction sought with a large enough effect; inconclusive = small, poorly fitted or top-dose-only effect, or another doubt; inactive = no such curve, though single readings can be large; an effect the other way counts as inactive or inconclusive.

Legend:
[1] = Cellular Toxicity (caspase-3) Renal Proximal Tubule (AID 667);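 also: cells exposed to compound for 16 hours at 37 °C before detection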
How it was run: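 AC50 derived by standard Hill fit of concentration-response data, normalized between DMSO basal and 10 uM staurosporine as 100% stimulation. Cells: primary rat kidney proximal tubule, 16 h treatment at 37 °C.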

[2] = biological target: Cytochrome P450 3A4 (Homo sapiens) (UniProt P08684); test: qHTS Assay for Inhibitors and Substrates of Cytochrome P450 3A4 (AID 884); also: series mostly up to about 57 µM; nearly all actives have a fitted effect of over 50% in size
How it was run: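 Luminescent readout of luciferin produced by CYP3A4 (20 nM) dealkylation of Luciferin-PPXE, 25 uM (its KM). NADPH-driven reaction ran 60 min at RT after 10 min compound preincubation; data scaled to 57 uM ketoconazole as 100% inhibition.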

[3] = Cell Viability - LYMP2-001 (AID 921); also: series mostly up to about 92 µM; nearly all actives have a fitted effect of over 70% in size
How it was run: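 Steps: seed 2500 lymphoblastoid cells/well; 5 hr, 37 C; add compound; 24 hr, 37 C; CellTiter-Glo reagent, 30 min room temperature; read luminescence. Concentration-response modeled by Hill equation for AC50.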

[4] = MultiTox-Fluor Cytotoxicity Assay - LYMP1-001 - Dead Cells (AID 946)
How it was run: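 Cytotoxicity as increased dead-cell protease fluorescence (bis-AAF-R110, 485/520 nm), read 60 min after MultiTox-Fluor reagent. Human lymphoblastoid line exposed 16 h; Hill-fitted AC50, with DMSO as 0% and 15 uM tetraoctylammonium bromide as 100%.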

[5] = MultiTox-Fluor Cytotoxicity Assay - LYMP1-001 - Live Cells (AID 947)
[6] = Cell Viability - LYMP1-002 - Assay at 16 hr (AID 948)
How it was run: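 Seed 2500 LYMP1-002 cells per well in complete medium and hold 5 hr at 37 C. Add compound across a concentration series and incubate 16 hr at 37 C. Add CellTiter-Glo, wait 30 min at room temperature, read luminescence.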

[7] = MultiTox-Fluor Cytotoxicity Assay - LYMP1-002 - Live Cells (AID 955);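 also: cells exposed to compound for 16 hours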
How it was run: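 Cells were seeded at 2500 per well and incubated 5 hr. Compounds were then added for 16 hr at 37 C, followed by MultiTox-Fluor reagent for 60 min at room temperature and fluorescence reading of viable-cell protease signal.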

[8] = MultiTox-Fluor Cytotoxicity Assay - LYMP1-002 - Dead Cells (AID 960); also: nearly all actives have a fitted effect of over 60% in size
How it was run: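 Cells were plated, rested 5 hr, then treated with compound dilution series for 16 hr at 37 C. After adding substrate reagent and 60 min at room temperature, dead-cell protease fluorescence gave concentration-response curves fitted by the Hill equation.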

[9] = MultiTox-Fluor Cytotoxicity Assay - LYMP1-003 - Dead Cells (AID 961); also: nearly all actives have a fitted effect of over 70% in size
How it was run: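 Dead-cell protease release, detected as bis-AAF-R110 fluorescence at 485/520 nm, was measured in LYMP1-003 cells after 16 h compound treatment at 37 C. AC50 values came from Hill-modeled qHTS curves normalized to DMSO (0%) and 15 uM tetraoctylammonium bromide (100%).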

[10] = MultiTox-Fluor Cytotoxicity Assay - LYMP1-003 - Live Cells (AID 962);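 also: cells exposed to compound for 16 hours at 37 °C; cytotoxic hits lower the live-cell protease signal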
How it was run: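 Acute cytotoxicity is scored as a drop in live-cell protease activity in human lymphoblastoid LYMP1-003 cells after 16 hr compound exposure at 37 C. AC50 values come from Hill-equation modelling of concentration-response data.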

[11] = Cell Viability - LYMP1-003 - Assay at 24 hr (AID 963)
How it was run: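 Cytotoxicity is scored as a concentration-dependent fall in ATP-linked luciferase signal in human lymphoblastoid LYMP1-003 cells treated 24 hr at 37 C in complete culture medium.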

[12] = Cell Viability - LYMP1-003 - Assay at 40 hr (AID 964); also: series mostly up to about 92 µM; nearly all actives have a fitted effect of over 60% in size
How it was run: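 Luminescent ATP signal (CellTiter-Glo) served as the viability read-out after 40 hr compound treatment of human lymphoblastoid LYMP1-003 cells at 37 C. Decreases in ATP were fitted with the Hill equation to give AC50.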

[13] = Cell Viability - LYMP2-003 (AID 965);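 also: cells exposed to compounds for 24 h before reading; nearly all actives have a fitted effect of over 50% in size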
How it was run: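 Seed 2500 lymphoblastoid cells/well; incubate 5 hr, 37 C; add compounds; incubate 24 hr, 37 C; add CellTiter-Glo, 30 min RT; read luminescence. AC50 from Hill fit.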

[14] = Cell Viability - LYMP2-004 (AID 966); also: nearly all actives have a fitted effect of over 65% in size
How it was run: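 qHTS cytotoxicity: human lymphoblastoid line, 24 hr compound treatment, 37 C, complete medium. Viability read as cellular ATP via luciferase luminescence; tetraoctylammonium bromide served as positive control.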

[15] = Cell Viability - LYMP2-005 (AID 967); also: series mostly up to about 92 µM
How it was run: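 Acute cytotoxicity is scored as a concentration-dependent drop in intracellular ATP in human lymphoblastoid LYMP2-005 cells after 24 h compound treatment. ATP is quantified by luciferase luminescence, and AC50 is derived by Hill-equation modelling.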

[16] = Cell Viability - LYMP2-009 (AID 968); also: series mostly up to about 92 µM; nearly all actives have a fitted effect of over 55% in size
[17] = Cell Viability - LYMP2-011 (AID 969); also: nearly all actives have a fitted effect of over 60% in size
How it was run: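 In this qHTS cytotoxicity format, compounds are tested across concentrations on human lymphoblastoid cells in complete medium for 24 hours at 37 C. Viability is taken as cellular ATP measured by luciferase luminescence.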

[18] = Cell Viability - LYMP2-013 (AID 970); also: series mostly up to about 92 µM; nearly all actives have a fitted effect of over 55% in size
How it was run: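 Cytotoxicity is scored as a concentration-dependent drop in intracellular ATP in human lymphoblastoid cells after 24 hr compound exposure at 37 C. ATP is quantified by luciferase luminescence, and AC50 values come from Hill-equation modeling.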

[19] = Cell Viability - LYMP2-017 (AID 972); also: series mostly up to about 92 µM; nearly all actives have a fitted effect of over 55% in size
How it was run: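 Cytotoxicity is scored as a concentration-dependent drop in cellular ATP in a human lymphoblastoid line after 24 hr treatment at 37 C. Values are AC50s from Hill-equation modelling.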

[20] = Cell Viability - LYMP2-019 (AID 973); also: nearly all actives have a fitted effect of over 55% in size
How it was run: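 Cytotoxicity is scored as a concentration-dependent drop in cellular ATP after cells (2500/well) receive compound for 24 hr at 37 C. Tetraoctylammonium bromide serves as positive control.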

[21] = Cell Viability - LYMP2-021 (AID 974)
How it was run: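 Loss of cellular ATP, measured with a luciferase-based CellTiter-Glo readout, serves as the toxicity signal in human lymphoblastoid cells treated for 24 hours at 37 C. Potency is reported as AC50 from a standard Hill model.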

[22] = Cell Viability - LYMP2-023 (AID 975)
How it was run: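 Steps: seed 2500 human lymphoblastoid cells per well, incubate 5 hr at 37 C, add compound for 24 hr at 37 C, add CellTiter-Glo, hold 30 min at room temperature, read luminescence. AC50 derived by Hill modelling.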

[23] = Cell Viability - LYMP2-025 (AID 976); also: series mostly up to about 92 µM
How it was run: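 Acute cytotoxicity is scored as a concentration-dependent fall in intracellular ATP, measured by luciferase luminescence, in human lymphoblastoid LYMP2-025 cells exposed to compound for 24 hours at 37 C. AC50 values come from standard Hill fits.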

[24] = Cell Viability - LYMP2-002 (AID 977);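 also: series mostly up to about 92 µM; compound exposure lasted 24 h at 37 °C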
How it was run: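 Human lymphoblastoid cells (2500/well) in complete medium were preincubated 5 hr at 37 C, then exposed to compounds for 24 hr at 37 C. Intracellular ATP was read by CellTiter-Glo luminescence; AC50 came from Hill-equation concentration-response fits.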

[25] = Cell Viability - LYMP2-006 (AID 978); also: series mostly up to about 92 µM; nearly all actives have a fitted effect of over 60% in size
How it was run: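 Cells are seeded at 2500 per well and rested 5 hr at 37 C. Compounds are added across a concentration series for 24 hr at 37 C, after which ATP is quantified by luciferase luminescence.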

[26] = Cell Viability - LYMP2-007 (AID 979)
How it was run: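 Cells are seeded at 2500 per well and rested 5 hr. Compounds are then added over a concentration series for 24 hr at 37 C. CellTiter-Glo is added for 30 min at room temperature before luminescence reading.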

Measured: Potency

Cytochrome P450 3A4 (Homo sapiens), sequence (P08684 whole entry, looked up): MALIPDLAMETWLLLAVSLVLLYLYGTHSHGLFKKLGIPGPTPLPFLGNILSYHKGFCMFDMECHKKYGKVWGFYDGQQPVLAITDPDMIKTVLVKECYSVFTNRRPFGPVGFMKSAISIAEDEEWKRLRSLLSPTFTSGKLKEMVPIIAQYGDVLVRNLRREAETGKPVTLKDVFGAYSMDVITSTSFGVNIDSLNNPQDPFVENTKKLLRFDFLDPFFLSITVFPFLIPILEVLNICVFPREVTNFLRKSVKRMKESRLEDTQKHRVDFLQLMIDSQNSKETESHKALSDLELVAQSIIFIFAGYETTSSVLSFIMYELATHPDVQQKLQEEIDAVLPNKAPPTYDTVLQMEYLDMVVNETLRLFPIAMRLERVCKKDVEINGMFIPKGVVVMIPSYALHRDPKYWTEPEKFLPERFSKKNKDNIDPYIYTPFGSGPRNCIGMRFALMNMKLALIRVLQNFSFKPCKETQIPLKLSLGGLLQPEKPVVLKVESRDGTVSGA

Cc1ccccc1O
inactive: all assays above
